Reference: PubChem BioAssay (EPA / NIEHS)
Activity calls are given as the source filed them. The calls were made as follows: active = hit-call score of the fitted dose curve at least 0.9, where 1 is the maximum; inactive = score below 0.9.

Biological target: Transcriptional activator Myb (Homo sapiens) (UniProt P10242)
Test: ATG_Myb_CIS: Attagene CIS-FACTORIAL HepG2 Assay for human Myeloblastosis (Myb) Proto-Oncogene Transcription Factor (AID 2282986)
Details: HepG2 Attagene CIS-FACTORIAL Myb reporter transcription; actives raise or lower the signal
Method: ATG_CIS is a cell-based, multiplexed-readout assay that uses HepG2, a human liver cell line, with measurements taken at 24 hours after chemical dosing in a 24-well plate.ATG_Myb_CIS is one of 52 assay component(s) measured or calculated from the ATG_CIS assay. It is designed to make measurements of mRNA induction, a form of inducible reporter, as detected with fluorescence intensity signals by Reverse transcription polymerase chain reaction (RT-PCR) and Capillary electrophoresis technology.Data from the assay component ATG_Myb_CIS was analyzed into 1 assay endpoint. This assay endpoint, ATG_Myb_CIS, was analyzed with bidirectional fitting relative to DMSO as the negative control and baseline of activity. Using a type of inducible reporter, measures of mRNA for gain or loss-of-signal activity can be used to understand the reporter gene at the transcription factor-level as they relate to the gene MYB. Furthermore, this assay endpoint can be referred to as a primary readout, because this assay has produced multiple assay endpoints where this one serves a reporter gene function. To generalize the intended target to other relatable targets, this assay endpoint is annotated to the dna binding intended target family, where the subfamily is MYB proteins.
Human liver HepG2 cells are transiently transfected with multiple reporter transcription units (MRTUs) in 6-well plates using FuGene 6 reagent (Roche; 3 ml FuGene/1 mg DNA). The MRTU constructs are regulated by a cis-regulating element (promoter). […] A major difference between the CIS and TRANS system is that in CIS activities of endogenous TFs are measured, whereas the TRANS assay evaluates changes in activities of exogenous, chimeric NR-Gal4 proteins. […] At the end of 24 hour incubation, total RNA was isolated using TriZol reagent (Invitrogen). The isolated RNA is then reverse-transcribed using oligo(dT) primer and Mo-MLV reverse transcriptase (Invitrogen) with DNAse I (Ambion) treatment for 30 min. The one-tenth of the produced cDNA was amplified by PCR using Taq DNA polymerase (Invitrogen) and two reporter sequence-specific primers. The PCR products were fluorescently labeled by primer extension with 6-arboxyfluorescein (6-FAM) 5'-labeled reporter sequence-specific primer (2 min at 95 C, 20 s at 68 C and 10 min at 72 C) and these products were digested with 5U of HpaI (New England Biolabs) for 2h at 37 C. The fragments were purified using Qiaquick PCR columns (Qiagen), analyzed on an ABI 3130xL genetic analyzer (Applied Biosystems) with peak positions identified by using a set of X-rhodamine (ROX)-labeled MapMarker1000 molecular weight standards (BioVentures). The raw capillary electrophoresis data was processed using Attagraph software (Attagene).

Transcriptional activator Myb (Homo sapiens), sequence (P10242 whole entry, looked up): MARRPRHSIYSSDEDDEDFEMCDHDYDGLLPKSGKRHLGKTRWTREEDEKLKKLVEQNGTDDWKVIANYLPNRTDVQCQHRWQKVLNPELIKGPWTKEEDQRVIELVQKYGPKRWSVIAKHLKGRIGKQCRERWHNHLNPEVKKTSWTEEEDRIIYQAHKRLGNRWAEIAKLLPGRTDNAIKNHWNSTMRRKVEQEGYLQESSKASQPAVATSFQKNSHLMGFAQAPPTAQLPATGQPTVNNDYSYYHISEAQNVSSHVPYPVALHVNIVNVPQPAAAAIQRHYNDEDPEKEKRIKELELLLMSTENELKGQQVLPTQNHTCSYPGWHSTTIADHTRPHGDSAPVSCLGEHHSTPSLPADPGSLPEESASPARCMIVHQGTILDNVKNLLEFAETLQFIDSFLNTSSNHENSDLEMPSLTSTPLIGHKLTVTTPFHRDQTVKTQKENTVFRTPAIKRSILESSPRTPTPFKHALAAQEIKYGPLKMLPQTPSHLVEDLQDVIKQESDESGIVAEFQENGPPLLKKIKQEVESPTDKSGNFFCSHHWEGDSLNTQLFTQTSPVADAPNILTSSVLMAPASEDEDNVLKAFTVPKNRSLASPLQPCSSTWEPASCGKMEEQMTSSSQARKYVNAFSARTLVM

outcome, inactive:
CN(C)Cc1cc(C(C)(C)C)c(O)c(C(C)(C)C)c1
CNC[C@H](O)[C@@H](O)[C@H](O)[C@H](O)CO
CCCCOC(=O)COc1ccc(Cl)cc1Cl
CCC(C)C1N=C(C)C(C)S1 (stereo not given)
NC(N)=Nc1nc(CSCCC(N)=NS(N)(=O)=O)cs1
COc1ccccc1OCC(O)CO (stereo not given)
CN(C)N=Nc1ccccc1
COCCCN
CC(=O)OC(C)(C)Cc1ccccc1
OCCc1ccccn1
Oc1ccc(Cl)cc1C1CCCC1
O=C1NC(=O)[C@@H]2CC=CC[C@H]12
CCO[Si](OCC)(OCC)c1ccccc1
CCC(C)=NO
c1ccc2c(c1)Oc1ccccc1S2
NC(=O)c1ccc(N)cc1
CN(C)CCC(c1ccc(Cl)cc1)c1ccccn1 (stereo not given)
CC[N+](CC)(CC(=O)Nc1c(C)cccc1C)Cc1ccccc1 (tested in a mixture with another compound)
COC(=O)[C@]1(C)CCC[C@@]2(C)[C@H]1CC=C1C=C(C(C)C)CC[C@@H]12
c1cc[c]([Bi]([c]2ccccc2)[c]2ccccc2)cc1
CCCCCCCCCCCCCC
CC1=C(CC(=O)O)c2cc(F)ccc2/C1=C\c1ccc(S(C)=O)cc1 (stereo not given)
CO[Si](CCCNCCN)(OC)OC
CC(C)CC(=O)O
Cc1cc(O)cc(C)c1Cl
COC(OC)C(C)c1ccccc1 (stereo not given)
CC/C=C\CC1=C(C)CCC1=O
CCCCCCC1CCC(=O)O1 (stereo not given)
O=C(c1ccccc1)c1ccccc1O
[O-][n+]1ccc(Cl)cc1
Brc1ccc(Oc2ccc(Br)cc2)cc1
CC(C)=CCOC(=O)c1ccccc1
NCc1ccccc1
O=C(C1CCCCC1)N1CC(=O)N2CCc3ccccc3C2C1 (stereo not given)
CCCCC(CC)COC(=O)CS (stereo not given)
CCCc1c(OCCCCc2nn[nH]n2)ccc(C(C)=O)c1O
CCCCCCC(O)CCCCCCCCCCC(=O)OC (stereo not given)
OCCN(CCO)c1cccc(Cl)c1
CC1=C(CC=O)C(C)(C)CCC1
O=C(Oc1ccccc1)c1ccccc1
